In PubChem BioAssay (NCATS):
Results filed as inconclusive are left out. Values without a mark were called inactive. Calls of active or inactive are those of the source. Unless noted, the call rests on the fitted dose curve; in most records, active means well fitted curve in the direction sought with a large enough effect; inconclusive means small, poorly fitted or top-dose-only effect, or another doubt; inactive means no such curve, though single readings can be large; an effect the other way counts as inactive or inconclusive.

How the values were obtained:
[1] = target: ATP-dependent 6-phosphofructokinase (Trypanosoma brucei brucei) (UniProt O15648); test: qHTS Assay to Find Inhibitors of T. brucei phosphofructokinase: hit validation (AID 492961);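 further: luminescence reports ADP formed as PFK phosphorylates fructose-6-phosphate with ATP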
ATP-dependent 6-phosphofructokinase (Trypanosoma brucei brucei), sequence (O15648 whole entry, looked up): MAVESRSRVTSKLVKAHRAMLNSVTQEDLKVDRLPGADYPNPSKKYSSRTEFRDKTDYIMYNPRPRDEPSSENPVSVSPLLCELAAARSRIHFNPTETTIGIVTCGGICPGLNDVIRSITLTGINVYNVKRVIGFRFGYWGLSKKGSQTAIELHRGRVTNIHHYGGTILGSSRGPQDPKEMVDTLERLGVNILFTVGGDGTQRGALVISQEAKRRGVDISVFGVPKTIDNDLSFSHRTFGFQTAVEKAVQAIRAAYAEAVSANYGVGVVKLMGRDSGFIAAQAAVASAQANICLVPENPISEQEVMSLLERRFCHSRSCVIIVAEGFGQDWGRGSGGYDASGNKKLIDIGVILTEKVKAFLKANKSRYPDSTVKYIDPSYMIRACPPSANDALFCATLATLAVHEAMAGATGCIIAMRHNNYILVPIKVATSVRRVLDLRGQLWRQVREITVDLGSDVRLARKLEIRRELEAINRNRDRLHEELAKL
Procedure, shortened: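 Measures ADP output of PFK (1.25 nM) at 0.1 mM ATP, 0.5 mM F6P, pH 8.0 TEA buffer with 5 mM MgCl2. No-enzyme wells define full inhibition; uninhibited enzyme wells define zero.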

[2] = target: Ubiquitin carboxyl-terminal hydrolase 1 (Homo sapiens) (UniProt O94782); test: Inhibitors of USP1/UAF1: Pilot qHTS (AID 504865);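 further: rhodamine fluorescence freed from ubiquitin-rhodamine substrate followed over time; top concentration of the series differs between compounds; nearly all actives have a fitted effect of over 35% in size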
Ubiquitin carboxyl-terminal hydrolase 1 (Homo sapiens), sequence (O94782 whole entry, looked up): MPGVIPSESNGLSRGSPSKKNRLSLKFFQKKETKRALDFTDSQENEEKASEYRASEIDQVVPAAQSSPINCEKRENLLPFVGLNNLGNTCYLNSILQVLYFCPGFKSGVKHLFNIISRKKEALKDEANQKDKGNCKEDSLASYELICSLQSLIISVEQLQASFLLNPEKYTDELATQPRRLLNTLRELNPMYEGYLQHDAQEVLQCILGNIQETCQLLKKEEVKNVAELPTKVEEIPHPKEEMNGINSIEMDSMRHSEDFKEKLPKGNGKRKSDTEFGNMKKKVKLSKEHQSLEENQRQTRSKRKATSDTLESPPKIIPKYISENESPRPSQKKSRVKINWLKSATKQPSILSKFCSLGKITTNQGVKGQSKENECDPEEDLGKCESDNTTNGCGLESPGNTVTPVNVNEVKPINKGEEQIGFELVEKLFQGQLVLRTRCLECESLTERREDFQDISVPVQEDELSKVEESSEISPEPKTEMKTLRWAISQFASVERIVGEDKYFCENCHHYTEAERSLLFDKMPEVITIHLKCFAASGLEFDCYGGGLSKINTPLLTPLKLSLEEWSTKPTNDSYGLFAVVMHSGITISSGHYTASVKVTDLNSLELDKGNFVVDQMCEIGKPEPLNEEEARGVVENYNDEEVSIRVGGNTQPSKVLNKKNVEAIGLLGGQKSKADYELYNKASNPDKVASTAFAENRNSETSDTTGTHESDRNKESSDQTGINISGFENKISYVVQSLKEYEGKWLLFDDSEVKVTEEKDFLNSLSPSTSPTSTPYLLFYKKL
Procedure, shortened: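 1nM USP1/UAF1 + cpd, 15 min RT; start w/ Ub-Rho 150nM final; kinetic FL 480/540 nm, 6 reads q60 s. Buffer 50mM HEPES pH 7.8, 0.5mM EDTA, 1mM TCEP, 0.01% Tween-20, 0.1 mg/ml BSA.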

[3] = target: Luciferin 4-monooxygenase (Photinus pyralis) (UniProt P08659); test: Biochemical firefly luciferase enzyme assay for NPC (AID 624030);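 further: purified P. pyralis luciferase at 10 nM with luciferin and ATP substrate; nearly all actives have a fitted effect of over 70% in size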
Luciferin 4-monooxygenase (Photinus pyralis), sequence (P08659 whole entry, looked up): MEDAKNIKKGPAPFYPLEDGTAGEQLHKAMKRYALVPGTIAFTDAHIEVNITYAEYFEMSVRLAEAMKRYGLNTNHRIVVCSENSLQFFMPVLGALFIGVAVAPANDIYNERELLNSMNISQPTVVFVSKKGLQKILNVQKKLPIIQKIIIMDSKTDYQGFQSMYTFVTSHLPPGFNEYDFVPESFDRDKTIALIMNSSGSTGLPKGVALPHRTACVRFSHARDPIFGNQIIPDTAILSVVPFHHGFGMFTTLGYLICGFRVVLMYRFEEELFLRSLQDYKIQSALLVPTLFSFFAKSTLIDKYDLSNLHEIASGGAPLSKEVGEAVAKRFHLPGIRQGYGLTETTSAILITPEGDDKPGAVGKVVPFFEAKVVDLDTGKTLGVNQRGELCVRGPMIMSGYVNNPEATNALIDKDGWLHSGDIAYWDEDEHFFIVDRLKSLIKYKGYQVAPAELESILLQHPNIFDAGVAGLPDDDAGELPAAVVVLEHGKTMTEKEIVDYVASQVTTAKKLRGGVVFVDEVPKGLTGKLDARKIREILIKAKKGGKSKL
Procedure, shortened: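 Direct inhibition of firefly luciferase enzyme (10 nM final, 50 mM Tris Acetate) assessed by luminescence within 5 minutes. Percent activity scaled between DMSO and PTC124 positive control, with concentration-effect curves classified by fit quality and response.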

[4] = S16 Schwann cell viability assay (CellTiter-Glo assay) (AID 624031);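 further: native untransfected S16 rat Schwann cells; cellular ATP luminescence as a viability measure; nearly all actives have a fitted effect of over 70% in size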
Procedure, shortened: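 Cells were seeded at 500-750 per well in phenol red-free DMEM with 10% FBS and left overnight. Compounds or DMSO were pinned in, incubation ran 24 h at 37 °C/5% CO2, then CellTiter-Glo reagent was added and luminescence measured.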

[5] = S16 Schwann cell PMP22 intronic element firefly luciferase assay (AID 624032); further: nearly all actives have a fitted effect of over 30% in size
Procedure, shortened: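 Luciferase reporter of PMP22 intronic-element expression in stably transfected S16 rat Schwann cells, read by ONE-Glo luminescence after 24 h compound exposure at 37 C. Activity scaled between DMSO (0%) and positive-control PTC124; concentration-effect curves quality-classified.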

[6] = S16 Schwann cell PMP22 intronic element beta-lactamase assay (AID 624044; calls by dose curve; further: nearly all actives have a fitted effect of over 15% in size)
Procedure, shortened: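 Rat S16 Schwann cells with beta-Lac driven by a PMP22 intronic element, compound-treated 24 h at 37 °C. LiveBLAzer FRET B/G read: 460 nm normalized to potassium clavulanate vs DMSO; 535 nm FRET as viability; concentration-effect curves classified.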

[7] = qHTS profiling for inhibitors of Plasmodium falciparum proliferation (AID 504749); further: nearly all actives have a fitted effect of over 60% in size; further: potency means the concentration at half of the fitted maximal effect; details: P. falciparum in erythrocytes, SYBR Green DNA, 72 h; parasite line A
Procedure, shortened: (§1)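 Infected RBCs, 0.3% parasitemia/2.5% Hct final; cpd 72 h, 37 C, 5% CO2; lysis buffer with saponin/triton/SYBR Green I, o/n RT dark; FI 485/535; norm. to artemisinin (0.29 uM) and DMSO.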

7G8 = test: as above; details: P. falciparum in erythrocytes, SYBR Green DNA, 72 h; series mostly up to 28.7 µM
Procedure, shortened: as §1

AA1029 = test: as above; details: P. falciparum in erythrocytes, SYBR Green DNA, 72 h; series mostly up to 28.7 µM
Procedure, shortened: as §1

AS120 = test: as above; details: P. falciparum in erythrocytes, SYBR Green DNA, 72 h; series mostly up to 28.7 µM
Procedure, shortened: as §1

ATS189 = test: as above; details: P. falciparum in erythrocytes, SYBR Green DNA, 72 h; series mostly up to 28.7 µM
Procedure, shortened: as §1

ATS95 = test: as above; details: P. falciparum in erythrocytes, SYBR Green DNA, 72 h; series mostly up to 28.7 µM
Procedure, shortened: as §1

C2A = test: as above; details: P. falciparum in erythrocytes, SYBR Green DNA, 72 h; series mostly up to 28.7 µM
Procedure, shortened: as §1

CP185 = test: as above; details: P. falciparum in erythrocytes, SYBR Green DNA, 72 h; series mostly up to 28.7 µM
Procedure, shortened: as §1

CP191 = test: as above; details: P. falciparum in erythrocytes, SYBR Green DNA, 72 h; series mostly up to 28.7 µM
Procedure, shortened: as §1

CP192 = test: as above; details: P. falciparum in erythrocytes, SYBR Green DNA, 72 h; series mostly up to 28.7 µM
Procedure, shortened: as §1

CP194 = test: as above; details: P. falciparum in erythrocytes, SYBR Green DNA, 72 h; series mostly up to 28.7 µM
Procedure, shortened: as §1

CP217 = test: as above; details: P. falciparum in erythrocytes, SYBR Green DNA, 72 h; series mostly up to 28.7 µM
Procedure, shortened: as §1

CP237 = test: as above; details: P. falciparum in erythrocytes, SYBR Green DNA, 72 h; series mostly up to 28.7 µM
Procedure, shortened: as §1

CP238 = test: as above; details: P. falciparum in erythrocytes, SYBR Green DNA, 72 h; series mostly up to 28.7 µM
Procedure, shortened: as §1

CP247 = test: as above; details: P. falciparum in erythrocytes, SYBR Green DNA, 72 h; series mostly up to 28.7 µM
Procedure, shortened: as §1

CP252 = test: as above; details: P. falciparum in erythrocytes, SYBR Green DNA, 72 h; series mostly up to 28.7 µM
Procedure, shortened: as §1

CP256 = test: as above; details: P. falciparum in erythrocytes, SYBR Green DNA, 72 h; series mostly up to 28.7 µM
Procedure, shortened: as §1

CP260 = test: as above; details: P. falciparum in erythrocytes, SYBR Green DNA, 72 h; series mostly up to 28.7 µM
Procedure, shortened: as §1

CP262 = test: as above; details: P. falciparum in erythrocytes, SYBR Green DNA, 72 h; series mostly up to 28.7 µM
Procedure, shortened: as §1

CP265 = test: as above; details: P. falciparum in erythrocytes, SYBR Green DNA, 72 h; series mostly up to 28.7 µM
Procedure, shortened: as §1

CP269 = test: as above; details: P. falciparum in erythrocytes, SYBR Green DNA, 72 h; series mostly up to 28.7 µM
Procedure, shortened: as §1

CP286 = test: as above; details: P. falciparum in erythrocytes, SYBR Green DNA, 72 h; series mostly up to 28.7 µM
Procedure, shortened: as §1

CP297 = test: as above; details: P. falciparum in erythrocytes, SYBR Green DNA, 72 h; series mostly up to 28.7 µM
Procedure, shortened: as §1

CP335 = test: as above; details: P. falciparum in erythrocytes, SYBR Green DNA, 72 h; series mostly up to 28.7 µM
Procedure, shortened: as §1

DFO2036 = test: as above; details: P. falciparum in erythrocytes, SYBR Green DNA, 72 h; series mostly up to 28.7 µM
Procedure, shortened: as §1

DIV14 = test: as above; details: P. falciparum in erythrocytes, SYBR Green DNA, 72 h; series mostly up to 28.7 µM
Procedure, shortened: as §1

DIV17 = test: as above; details: P. falciparum in erythrocytes, SYBR Green DNA, 72 h; series mostly up to 28.7 µM
Procedure, shortened: as §1

Dd2 = test: as above; details: P. falciparum in erythrocytes, SYBR Green DNA, 72 h; series mostly up to 28.7 µM
Procedure, shortened: as §1

ECU = test: as above; details: P. falciparum in erythrocytes, SYBR Green DNA, 72 h; series mostly up to 28.7 µM
Procedure, shortened: as §1

FAB9 = test: as above; details: P. falciparum in erythrocytes, SYBR Green DNA, 72 h; series mostly up to 28.7 µM
Procedure, shortened: as §1

GB4 = test: as above; details: P. falciparum in erythrocytes, SYBR Green DNA, 72 h; series mostly up to 28.7 µM
Procedure, shortened: as §1

ICS = test: as above; details: P. falciparum in erythrocytes, SYBR Green DNA, 72 h; series mostly up to 28.7 µM
Procedure, shortened: as §1

JCK = test: as above; details: P. falciparum in erythrocytes, SYBR Green DNA, 72 h; series mostly up to 28.7 µM
Procedure, shortened: as §1

N140 = test: as above; details: P. falciparum in erythrocytes, SYBR Green DNA, 72 h; series mostly up to 28.7 µM
Procedure, shortened: as §1

P93_24 = test: as above; details: P. falciparum in erythrocytes, SYBR Green DNA, 72 h; series mostly up to 28.7 µM
Procedure, shortened: as §1

P94_40 = test: as above; details: P. falciparum in erythrocytes, SYBR Green DNA, 72 h; series mostly up to 28.7 µM
Procedure, shortened: as §1

PC49 = test: as above; details: P. falciparum in erythrocytes, SYBR Green DNA, 72 h; series mostly up to 28.7 µM
Procedure, shortened: as §1

SC27B = test: as above; details: P. falciparum in erythrocytes, SYBR Green DNA, 72 h; series mostly up to 28.7 µM
Procedure, shortened: as §1

TAB109 = test: as above; details: P. falciparum in erythrocytes, SYBR Green DNA, 72 h; series mostly up to 28.7 µM
Procedure, shortened: as §1

TAB113 = test: as above; details: P. falciparum in erythrocytes, SYBR Green DNA, 72 h; series mostly up to 28.7 µM
Procedure, shortened: as §1

TAB165 = test: as above; details: P. falciparum in erythrocytes, SYBR Green DNA, 72 h; series mostly up to 28.7 µM
Procedure, shortened: as §1

W2 = test: as above; details: P. falciparum in erythrocytes, SYBR Green DNA, 72 h; series mostly up to 28.7 µM
Procedure, shortened: as §1

C=C[C@]1(C)C[C@@H](OC(=O)CSCCN(CC)CC)[C@]2(C)C(C)CC[C@]3(CCC(=O)[C@H]32)[C@@H](C)[C@@H]1O (stereo partly drawn)
outcome [1]: inactive
Potency [2]: inactive
Potency [3]: inactive
Potency [4]: inactive
Potency [5]: inactive
Potency [6]: inactive
Potency [7]: 10 µM (active)
Potency (7G8): 11.2 µM (active)
Potency (AA1029): 5.01 µM (active)
Potency (AS120): 10 µM (active)
Potency (ATS189): 8.91 µM (active)
Potency (ATS95): 7.94 µM (active)
Potency (C2A): 11.2 µM (active)
Potency (CP185): 5.01 µM (active)
Potency (CP191): 7.94 µM (active)
Potency (CP192): inactive
Potency (CP194): 7.57 µM (active)
Potency (CP217): 10 µM (active)
Potency (CP237): 8.91 µM (active)
Potency (CP238): 11.2 µM (active)
Potency (CP247): 6.31 µM (active)
Potency (CP252): 7.08 µM (active)
Potency (CP256): 8.91 µM (active)
Potency (CP260): 5.62 µM (active)
Potency (CP262): inactive
Potency (CP265): 8.91 µM (active)
Potency (CP269): 6.75 µM (active)
Potency (CP286): 3.55 µM (active)
Potency (CP297): 6.75 µM (active)
Potency (CP335): 5.36 µM (active)
Potency (DFO2036): 10 µM (active)
Potency (DIV14): 15.1 µM (active)
Potency (DIV17): 13.5 µM (active)
Potency (Dd2): 3.16 µM (active)
Potency (ECU): 12.6 µM (active)
Potency (FAB9): inactive
Potency (GB4): 6.75 µM (active)
Potency (ICS): 3.98 µM (active)
Potency (JCK): inactive
Potency (N140): 8.91 µM (active)
Potency (P93_24): 5.01 µM (active)
Potency (P94_40): 4.47 µM (active)
Potency (PC49): inactive
Potency (SC27B): 7.94 µM (active)
Potency (TAB109): 3.98 µM (active)
Potency (TAB113): 11.2 µM (active)
Potency (TAB165): 7.08 µM (active)
Potency (W2): 2.13 µM (active)
